# FMDV antiviral: blocks foot and mouth disease virus; FMDV antiviral cell-based qHTS; Potency, µM (series often up to 57.9 µM), for the others: at the highest dose activity change, negative = inhibition, most hits filed as inhibitors; 410,000 tested, 1.2% active; AID 1159524; calls by dose curve; tested in HEK293T cells; further: read-out not given here; on the % scale 0 is the no-effect control and ±100 the full control effect; nearly all actives have a fitted effect of over 45% in size
# HCV inh: HCV inhibition; Huh7.5.1 HCVcc-Cre infection, luciferase reporter, 44 h; Potency, µM (top dose mostly 41.8 µM), for inactives: at the highest dose activity change, negative = inhibition, actives largely listed as inhibitors; 340,000 tested, 3.4% active; further: on the % scale 0 is the no-effect control and ±100 the full control effect
#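 Whole-lifecycle infectious HCVcc-Cre system; cells 1,000/well, compound then virus (~0.5 moi) added 4 h after plating, 44 h culture. Luciferase read 15 sec following 15 min substrate incubation, room temp.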
# MARV entry inh: inhibitors of Marburg virus binding or cell entry | Potency, µM (titrated, usually from 37.8 µM), for inactives: at the highest dose activity change, negative = inhibition, hits mostly inhibitors | Marburg virus pseudotyped entry inhibition, cell reporter | AID 540276 | 300,000 tested, 1.8% active; calls by dose curve; tested in HEK293 cells; further: on the % scale 0 is the no-effect control and ±100 the full control effect
# VACV Venus inh: vaccinia inhibition (Venus reporter); Vaccinia virus Venus reporter expression, fluorescence; Potency, µM (doses to about 36.5 µM), for inactives: at the highest dose activity change, negative = inhibition, usual class: inhibitors; 330,000 tested, 0.46% active; calls by dose curve; tested in A549 cells; further: on the % scale 0 is the no-effect control and ±100 the full control effect; nearly all actives have a fitted effect of over 30% in size
# VACV mCherry inh: inhibitors of vaccinia virus infection (mCherry reporter signal). Vaccinia virus mCherry reporter infection, fluorescence. Potency, µM (doses to about 36.5 µM), for the others: at the top dose activity change, negative = inhibition, hits mostly inhibitors. 310,000 tested, 0.63% active. AID 720579; calls by dose curve; tested in A549 cells; further: on the % scale 0 is the no-effect control and ±100 the full control effect; nearly all actives have a fitted effect of over 35% in size
# Lassa entry inh: Lassa virus entry inhibition | 300,000 tested, 1.2% active | Lassa virus pseudotype entry inhibition, cell reporter | Potency, µM (series often up to 37.9 µM), inactives show at the top dose activity change, negative = inhibition, usual class: inhibitors | AID 540256; calls by dose curve; tested in HEK293 cells; further: on the % scale 0 is the no-effect control and ±100 the full control effect; nearly all actives have a fitted effect of over 50% in size
# HCV confirm: confirmation of hepatitis C virus inhibitors | Potency, µM (doses to about 41.8 µM), for the others: at the top dose activity, negative = inhibition, actives largely listed as inhibitors | shares compounds with HCV inh | AID 720575 | 640 tested, 78% active | HCVcc-Cre infectious virus cell assay, luciferase, inhibition; further: nearly all actives have a fitted effect of over 80% in size
# HCV cytotox: host cell cytotoxicity counter-screen for HCV inhibitors; shares compounds with HCV inh; HCV host cell line cytotoxicity counterscreen; Potency, µM (doses to about 41.8 µM), without a hit: top-dose activity change, negative = cytotoxicity, actives largely listed as inhibitors; 640 tested, 22% active; AID 720576;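 further: 44 h compound exposure; on the % scale 0 is the no-effect control and ±100 the full control effect; nearly all actives have a fitted effect of over 55% in size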
# * hit, by the source's call; i = inactive; ? = inconclusive; / = no result given; [ ] = remark or other dose. Sampled rows, rich in hits. Any-hit rate of the full collection: about 5.3%. Unless noted, the call rests on the fitted dose curve; in most records, active means well fitted curve in the direction sought with a large enough effect; inconclusive means small, poorly fitted or top-dose-only effect, or another doubt; inactive means no such curve, though single readings can be large; an effect the other way counts as inactive or inconclusive. Potency means the concentration at half of the fitted maximal effect.
SMILES,FMDV antiviral,HCV inh,MARV entry inh,VACV Venus inh,VACV mCherry inh,Lassa entry inh,HCV confirm,HCV cytotox
CSc1ccc(CN2CCN(Cc3ccc([N+](=O)[O-])cc3)CC2)cc1,?,?,?,-25.4%,-13.9%,?,3.96µM*,7.05µM*
CC(C)Sc1nc2c(c(=O)[nH]c(=O)n2C)n1Cc1ccccc1,-23.2%,?,0.2%,-6.0%,-23.8%,-19.4%,-26.3%,14.0%
COc1cccc(CNC(=O)c2cc(-c3cccc(OC)c3)n[nH]2)c1,40.6%,/,/,-3.1%,-7.9%,-1.3%[46.1 µM],/,/
CN1CCN(c2ccc(Cl)cc2NC(=O)c2ccc(S(=O)(=O)N(C)C)cc2)CC1,6.0%,11.1%,?,-16.8%,i,-3.0%,/,/
O=C(Nc1ccc(S(=O)(=O)N2CCOCC2)cc1)c1cc(S(=O)(=O)N2CCOCC2)ccc1Cl,-27.2%,?,-1.3%[46.1 µM],-15.4%,-0.4%,-11.5%[46.1 µM],/,/
Cc1cc(C)cc(-n2c(C)c3c(C)nnc(C)c3c2C)c1,0.0%,2.24µM*,?,-13.3%,-10.6%,?,11.2µM*,-14.1%
CN1CCN(/N=C/c2ccc(-c3ccc([N+](=O)[O-])cc3Cl)o2)CC1,11.5%,8.91µM*,?,21.5%,3.5%,18.5%,?,13.4%
Cc1nc(-n2nc(C)c(Cc3ccccc3Cl)c2C)sc1C(=O)N1CCCCC1C (centres undefined),-16.1%,/,4.5%[46.1 µM],-7.2%,-6.9%,0.1%[46.1 µM],/,/
COc1ccc2c(c1OC)C(=O)N1C2SC[C@H]1C(=O)NC1CC1 (some centres undefined),-10.8%,1µM*,/,0.3%,-3.7%,/,-9.7%,5.1%
Cc1c(C(=O)N(C)Cc2cccc3ncccc23)cnn1-c1nccc(-c2ccccc2F)n1,-9.6%,/,/,-14.0%,i,/,/,/
CC1CC(C)CN(C(=O)CSc2ncnc3sccc23)C1 (centres undefined),-15.9%,0.1%,?,-10.0%,-2.8%,-4.1%,/,/
CC1CN(C)C(C)c2c1oc1ccc([N+](=O)[O-])cc21 (centres undefined),-2.8%,?,10.6%[14.2 µM],4.2%,3.5%,1.1%,25µM*,23.1%
Cn1cc(CNCc2ccc(OC(F)(F)F)cc2)c(-c2ccc3c(c2)OCCO3)n1,?,1µM*,/,/,/,/,0.995µM*,4.99µM*
C[C@]12CC[C@@H]3c4ccc(O)c(O)c4CC[C@H]3[C@@H]1CC[C@@H]2O,-4.6%,2.82µM*,/,-15.4%,-27.0%,/,19.9µM*,1.3%
O=c1oc(C2(O)CCCCC2)cc2ccc(-c3ccc4[nH]ccc4c3)cc12,10.9%,1.12µM*,/,-24.7%,0.631µM*,/,?,-13.9%
COc1ccc(C)cc1NC(=O)Cc1c(C(=O)O)c(C)cn1C,-7.8%,/,/,-3.8%,-8.2%,13.8%[46.1 µM],/,/
COc1ccc(CCNC(=O)c2cc3c(=O)n4ccccc4nc3n(CCCN3CCOCC3)c2=N)cc1,-23.1%,8.91µM*,/,/,/,/,15.8µM*,14.0%
Cc1ccc(-c2cc3ncc(C(=O)c4cc([N+](=O)[O-])ccc4O)cn3n2)cc1,?,/,0.1%[46.1 µM],-27.8%,?,9.6%[46.1 µM],/,/
N=c1c(S(=O)(=O)c2ccc(Br)cc2)cc2c(=O)n3ccccc3nc2n1C1CCCCC1,-14.9%,?,/,/,/,/,14.1µM*,15.9%
COc1ccc(Cl)cc1NC(=O)C(C)OC(=O)C1=NNC(=O)CC1 (centres undefined),-4.1%,?,/,/,/,/,?,-13.8%
COc1ccc(C2CC(=O)C3=C(C2)Nc2ncnn2C3c2ccccc2C)c(OC)c1 (centres undefined),?,3.55µM*,?,/,/,-8.5%,7.05µM*,21.5%
Cc1cc(C(=O)COC(=O)c2ccc(O)cc2O)c(C)n1-c1ccccc1,-21.6%,?,?,?,?,11.2µM*,17.7µM*,-35.1%
O=c1c2ccccc2nc(/C=C/c2c[nH]c3ccccc23)n1CCO,0.0%,?,-6.5%[46.1 µM],-24.7%,?,?,/,/

# Compound activity: PubChem, National Center for Advancing Translational Sciences (NCATS)
